# Values joined by “and” are separate entries in the source; they are usually repeats but may differ in a detail not shown here. Identical values can stand only once. Records with an inconclusive call do not appear. A call without a number means that no potency is given here. Where a structure was tested more than once in an assay, its records may differ in their call. Active and inactive are the calls of the source. Calls follow the shape of the dose curve; as a rule, active = well fitted cell-killing curve with a large enough effect in the repeat runs; inconclusive = weak or mixed curves, or effect the other way; inactive = flat fitted curve, though single readings scatter.
# Experiment: Nuclear factor erythroid 2-related factor 2/antioxidant responsive element (Nrf2/ARE) small molecule agonists: qHTS cell viability counter screen in human keratinocytes (AID 1919968); also: nearly all actives have a fitted effect of over 55% in size
# Details: KeratinoSens HaCaT ARE cells viability, CellTiter-Fluor, 24 h; series mostly up to 92.4 µM
# Description: U.S. Tox21 Program National Center for Advancing Translational Sciences [NCATS] Division of Preclinical Innovation [DPI] U.S. Environmental Protection Agency [EPA] National Institutes of Environmental Health Sciences [NIEHS] National Toxicology Program [NTP] U.S. Food and Drug Administration [FDA] Tox21 Assay Overview: Oxidative stress has been implicated in the pathogenesis of a variety of diseases ranging from cancer to neurodegeneration. The antioxidant response element (ARE) signaling pathway plays an important role in the amelioration of oxidative stress. The KeratinoSens (Givaudan, Switzerland) is an in vitro test method which quantifies luciferase induction as a measure of activation of Keap1-Nrf2-antioxidationt/electrophile response element (ARE) dependant pathway in HaCaT human keratinocytes stably transfected with a selectable plasmid. The KeratinoSens assay is a cell-based assay with a reporter cell line to detect potential skin sensitizers by their ability to induce the Nrf2/ARE-response. The activation of the report gene under culture conditions can be detected by ONE-Glo Luciferase Assay System (Promega, Madison, WI). This cell line has been used to screen the Tox21 10K compound library to identify agonists that induce oxidative stress. The cytotoxicity of the Tox21 compound library against the KS-ARE cell line was tested in parallel by measuring the cell viability using CellTiter- Fluor assay system (Promega, Madison, WI) in the same wells.
# Tox21 Assay Protocol Summary: HaCaT derived cell line KeratinoSens were dispensed at 1,500 cells/5uL/well in 1536-well white wall/solid bottom plates using a Multidrop Combi (ThermoFisher Scientific, Waltham, MA) dispenser. After the assay plates were incubated at 37 C/5% CO2 for 5 h, 23 nL of compounds dissolved in DMSO, positive controls or DMSO only was transferred to the assay plate by a pintool workstation (Kalypsys, San Diego, CA). The plates were incubated at 37 C/5% CO2 for 23 h, followed by addition of 1uL/well of CellTiter-Fluor reagent into the assay plates using a Flying Reagent Dispenser (Aurora Discovery, San Diego, CA) for cell viability readout that measures cytotoxicity. After 1 h incubation at 37 C/5% CO2 the fluorescence intensity was measured using a ViewLux (PerkinElmer, Shelton, CT) plate reader.
# Potency is read from the fitted curve at half-maximal effect.
row,Structure (SMILES),Potency
1,C[C@H]1C[C@H]2[C@@H]3CCC4=CC(=O)C=C[C@]4(C)[C@@]3(F)[C@@H](O)C[C@]2(C)[C@@]1(O)C(=O)CO,inactive
2,CN(C)C,inactive
3,CC(O)CO (stereo not given),inactive
4,CC(C)Cc1ccc(C(C)C(=O)O)cc1 (stereo not given),inactive
5,OC[C@@H](O)[C@@H](O)[C@H](O)[C@H](O)CO,inactive
6,CNC[C@H](O)c1ccc(O)c(O)c1,inactive
7,Cc1cc(=O)n(-c2ccccc2)n1C,inactive
8,Cc1ccc(N)c(S(=O)(=O)O)c1,inactive
9,Cc1cccc(O)c1,inactive
10,NC(=O)N1c2ccccc2C=Cc2ccccc21,inactive
11,O=C(O)Cn1c(=O)n(Cc2ccc(Br)cc2F)c(=O)c2ccc(Cl)cc21,inactive
12,O=C(O)c1ccc(C(=O)O)cc1,inactive
13,CC(=O)Nc1ccc2c(c1)Cc1cc(NC(C)=O)ccc1-2,inactive
14,CC1(C)S[C@@H]2[C@H](NC(=O)COc3ccccc3)C(=O)N2[C@H]1C(=O)O,inactive
15,Cc1cn([C@H]2C[C@H](N=[N+]=[N-])[C@@H](CO)O2)c(=O)[nH]c1=O,inactive
16,C=CCOC(=O)CC(C)C,inactive
17,CC(=O)OC/C=C(\C)CCC=C(C)C,inactive
18,CC1(C)S[C@@H]2[C@H](NC(=O)[C@H](N)c3ccccc3)C(=O)N2[C@H]1C(=O)O,inactive
19,CCCCCCCCCCCCCCCC[N+](C)(C)Cc1ccccc1,28.2 µM (active) and 24.8 µM (active) and 26.6 µM (active)
20,CC(C)(CO)CO,inactive

row,Structure (SMILES),Potency
1,COc1cc2c(c(OC)c1OC)-c1ccc(OC)c(=O)cc1[C@@H](NC(C)=O)CC2,inactive
2,O=C(O)c1cn(-c2ccc(F)cc2)c2cc(N3CCNCC3)c(F)cc2c1=O,inactive
3,CC(O)(P(=O)(O)O)P(=O)(O)O,inactive
4,CCCCOC(=O)COc1ccc(Cl)cc1Cl,inactive
5,C#CCN(C)Cc1ccccc1,inactive
6,NC1CCCCC1,inactive
7,Cc1ccc(C(C)C)cc1,inactive
8,C=CCOC(=O)c1ccccc1C(=O)OCC=C,inactive
9,Oc1cccc(O)c1,inactive
10,CC(=O)Nc1ccc(C(=O)CCl)cc1,inactive and 27.3 µM (active)
11,CC(=O)Oc1ccc(C)cc1,inactive
12,Nc1ccc(S(=O)(=O)Nc2nccs2)cc1,inactive
13,CC1(C)OC[C@@H]2O[C@@]3(C(=O)O)OC(C)(C)O[C@H]3[C@@H]2O1,inactive
14,C=C(C)C(=O)OCC(CC)(COC(=O)C(=C)C)COC(=O)C(=C)C,inactive
15,CCCCC(CC)COC(=O)/C=C\C(=O)OCC(CC)CCCC (stereo not given),inactive
16,CCC(O)OCCCOC (stereo not given),inactive
17,CCc1ccc(CCOc2ccc(CC3SC(=O)NC3=O)cc2)nc1 (stereo not given),inactive
18,Nc1ccc(O)c(C(=O)O)c1,inactive
19,CN(N=O)C(=O)N[C@@H]1[C@@H](O)[C@H](O)[C@@H](CO)O[C@@H]1O,inactive
20,C/C=C/c1ccc(O)c(OC)c1,inactive

# From PubChem BioAssay (Tox21)
